# Hit rate of the full screen: of about 330,000 compounds, about 40 (0.01%) were called active. Many of the other results were omitted from the sample, so actives are more common in it than they were. A number with no mark means an inactive call. The call rests on the fitted dose curve; in most records, active means well fitted inhibition curve with a large enough effect; inconclusive means small, poorly fitted or top-dose-only effect, or effect the other way; inactive means flat fitted curve, though single readings scatter.
# Biological target: Ubiquitin carboxyl-terminal hydrolase 2 (Homo sapiens) (UniProt O75604)
# Assay: qHTS Assay for Inhibitors of Ubiquitin-specific Protease USP2a Using CHOP2 as the Reporter
# Conditions: USP2 core, Ub-CHOP2 coupled fluorogenic reporter, 485/531; series mostly up to 38.3 µM; activity change, negative = inhibition: at the top concentration
# Source text: NIH Molecular Libraries Screening Centers Network [MLSCN] NIH Chemical Genomics Center [NCGC] MLSCN Grant: XO1-MH079852-01 PI Name: Nicholson, Ben. Progenra Inc, Malvern, PA NCGC Assay Overview: Homeostasis of cellular proteins is maintained through a combination of synthesis and degradation. The pathway that accounts for the majority of protein degradation is the ubiquitin-proteasomal pathway. Ubiquitin (Ub) is highly conserved in all cells and the generation of a multi-Ub chain typically targets proteins for degradation by the proteasome. However, ubiquitination is highly reversible and dynamic. Deubiquitination, the reverse process, is catalyzed through the action of enzymes referred to as isopeptidases or deubiquitinating enzymes (DUBs). This group of enzymes is collectively responsible for maintaining adequate pools of free ubiquitin and regulating the ubiquitination status of cellular proteins. The class of DUBs referred to as the ubiquitin-specific proteases (USP) family functions endoproteolytically to cleave Ub chains from a wide range of protein substrates. USP2a deubiquitinates fatty acid synthase (FASN) which has recently been identified as an emerging oncology target. To identify inhibitors of USP2a a cell-free assay was employed. […] The reporter enzyme chosen is an enterokinase called CHOP2, which is activated when the Ub is cleaved by USP2. The free and now activated reporter can subsequently act on its reporter substrate. Thus, this coupled assay gives a fluorescent read-out at excitation/emission wavelengths of 485/531. The assay was developed by Progenra, Inc. and has been licensed for sale by LifeSensors, Inc. as Ub-CHOP2-Reporter-Kit (#PR1101).
# NCGC Assay Protocol Summary: The assay buffer, prepared fresh at the day of the assay, contains 20mM Tris-HCl pH 8.0, 2mM CaCl2, 2mM beta-Mercaptoethanol, 0.05% CHAPS. 3ul of 20nM (10nM final) USP2 core, which is stored on ice, is dispensed into a medium-binding black solid Kalypsys 1,536 well plate using the Kalypsys dispenser. The assay plate is then pinned with 23nL compound with the Kalypsys pintool in columns 5-48. The controls are pinned as follows: column 1 two-fold dilutions of 2M NEM in duplicate; column 2 2M NEM (final concentration 38.2mM); column 3&4 DMSO. The assay plate is incubated at RT for 30min. Subsequently, 1.5uL of 100nM (25nM final) Ub-CHOP2 and 1.5uL of 100nM (25nM final) Reporter Substrate (both stored on ice and protected from light) were dispensed into the plate using the Kalypsys dispenser. Plates were read after 60min RT incubation on a ViewLux (Perkin Elmer) plate reader using the following wavelengths Ex 485nm /Em 531nm. Data were normalized to the to AC100 inhibition (NEM). Concentration-response curves were fitted to the normalized data and the concentration-response curves were then classified based on curve quality (r2), response magnitude and degree of measured activity. The time zero reading was used to flag fluorescence artifacts. Keywords: ubiquitination, deubiquitination, proteases, profluorescent, MLSMR, MLPCN, NIH Roadmap, qHTS, NCGC
# Potency means the concentration at half of the fitted maximal effect.
# Ubiquitin carboxyl-terminal hydrolase 2 (Homo sapiens), sequence (O75604 whole entry, looked up): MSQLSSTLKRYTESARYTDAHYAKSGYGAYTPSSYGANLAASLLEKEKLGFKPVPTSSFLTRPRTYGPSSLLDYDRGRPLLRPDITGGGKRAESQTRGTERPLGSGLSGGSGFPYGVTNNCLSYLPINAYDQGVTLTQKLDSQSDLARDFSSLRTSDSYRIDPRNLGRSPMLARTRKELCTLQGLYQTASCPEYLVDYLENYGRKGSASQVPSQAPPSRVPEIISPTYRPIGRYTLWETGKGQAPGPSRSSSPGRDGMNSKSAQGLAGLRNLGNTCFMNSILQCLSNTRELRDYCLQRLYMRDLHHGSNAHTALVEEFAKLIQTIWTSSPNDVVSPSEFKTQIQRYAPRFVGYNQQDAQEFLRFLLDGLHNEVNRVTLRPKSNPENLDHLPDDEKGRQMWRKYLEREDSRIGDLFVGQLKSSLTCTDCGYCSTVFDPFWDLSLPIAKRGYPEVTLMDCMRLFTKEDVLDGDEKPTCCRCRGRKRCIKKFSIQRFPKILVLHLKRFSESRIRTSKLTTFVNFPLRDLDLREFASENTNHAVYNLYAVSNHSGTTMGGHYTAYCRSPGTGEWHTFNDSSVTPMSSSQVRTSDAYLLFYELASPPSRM
SMILES,Potency,"activity change, negative = inhibition [%]"
CC(C)(C)[C@]1(O)C[C@@H]2OC(=O)C[C@@]23C(=O)O[C@@H]2OC(=O)[C@H](O)[C@]213,,-0.667
Cc1ccnc(-n2c(C)cc(/C=C3\C(=O)NC(=S)N(C)C3=O)c2C)c1,,4.37
CC12CN3CC(C)(CN(C1)C3c1cccs1)C2 (stereo not given),,4.94
O=C(OCC1O[C@@H](OC(=O)c2cc(O)c(O)c(O)c2)[C@@H](OC(=O)c2cc(O)c(O)c(O)c2)[C@@H](OC(=O)c2cc(O)c(O)c(O)c2)[C@@H]1OC(=O)c1cc(O)c(O)c(O)c1)c1cc(O)c(O)c(O)c1 (stereo not given in full),6.31 µM (active),
NC(=O)Cn1cc(C(=O)c2ccccc2F)c2ccccc21,,-1.61

# — PubChem BioAssay AID463254 (National Center for Advancing Translational Sciences (NCATS), 2010)
